Data on 40 compounds can be found in PubChem BioAssay AID1345085 (National Center for Advancing Translational Sciences (NCATS), 2018).

Inconclusive results are not listed. Values without a mark were called inactive. The source made the active and inactive calls. Calls follow the shape of the dose curve; as a rule, active = well fitted cell-killing curve with a large enough effect; inconclusive = small, poorly fitted or top-dose-only effect, or effect the other way; inactive = no such curve, though single readings can be large or run the other way.
% is scaled to controls: 0 for no effect and ±100 for the full control effect; potency is read from the fitted curve at half-maximal effect.

This assay relates to PA-1. Briefly: Confirmatory qHTS for gynecologic anti-cancer compounds from libraries of approved drugs and bioactive compounds. Also: nearly all actives have a fitted effect of over 55% in size. As to conditions: gynecologic cancer cell panel viability, ATPlite luminescence, 48 h; series mostly up to 57.6 µM; activity change, negative = viability loss: at the top concentration. Summed up: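 ATP-based luminescent viability (ATPlite) after 48 h drug treatment at 37 °C, 5% CO2, across 57.5 uM–0.977 nM in 1:3 steps. Cells seeded at 1,000 per well 16 h beforehand; IC50 values computed, HEK 293T as selectivity control.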
For `CCOc1cc2ncc(C#N)c(Nc3ccc(F)c(Cl)c3)c2cc1NC(=O)/C=C/CN(C)C`, the Potency is 17.2 µM (active).
For the compound `Cc1cc(Nc2nc(N[C@@H](C)c3ccc(F)cc3)c(C#N)cc2F)n[nH]1`, the Potency was 3.06 µM (active).
For the compound `CC(C)n1nc(-c2cc3cc(O)ccc3[nH]2)c2c(N)ncnc21`, the Potency is 13.7 µM (active).
Still for that read-out and setting: the same measure for `Cc1cc(C(C)Nc2ccccc2C(=O)O)c2nc(N3CCOCC3)cc(=O)n2c1` (stereo not given): 21.7 µM (active); for `O=C(NOCC1CC1)c1ccc(F)c(F)c1Nc1ccc(I)cc1Cl`: 8.63 µM (active); for `CC(C)C[C@H](NC(=O)[C@@H](NC(=O)c1cccc(-c2ccccc2)n1)[C@@H](C)O)B(O)O`: 0.0385 µM (active).
As to `CC(C)[C@@H](CS(=O)(=O)C(C)C)N1C(=O)[C@@](C)(CC(=O)O)C[C@H](c2cccc(Cl)c2)[C@H]1c1ccc(Cl)cc1`, the Potency is 2.43 µM (active).
The same measure, in the same setting: then `NC(=O)c1cnc(-c2ccc(C3(N)CCC3)cc2)c(-c2ccccc2)c1`, with 27.3 µM (active); and `C=CC(=O)Nc1cc2c(Nc3ccc(F)c(Cl)c3)ncnc2cc1OCCCN1CCOCC1`, with 30.6 µM (active).
Still for that read-out and setting: then `NC(=O)c1ccc2nc(-c3ccc(Oc4ccc(Cl)cc4)cc3)[nH]c2c1`, with 6.85 µM (active); and `Cc1ccc(C(=O)N(CCCN)C(c2nc3cc(Cl)ccc3c(=O)n2Cc2ccccc2)C(C)C)cc1` (stereo not given), with 0.0172 µM (active); and `COc1cc2c(cc1-c1c(C)noc1C)ncc1[nH]c(=O)n(C(C)c3ccccn3)c12` (stereo not given), with 2.17 µM (active).
`Cc1c(C)n(Cc2ccc(-c3ccccc3C(=O)O)cc2)c2ccc(C(=O)N[C@@H](C)c3ccc([N+](=O)[O-])cc3)cc12`: the “activity change, negative = viability loss” value was -26.3%.
Same read-out and setting: the same measure for `NS(=O)(=O)c1ccc(Nc2nc(OCC3CCCCC3)c3[nH]cnc3n2)cc1`: 35.2%.
`Cc1c(NC(=O)OCC2COCCN2)cn2ncnc(Nc3ccc4c(cnn4Cc4cccc(F)c4)c3)c12` (stereo not given): the Potency is 27.3 µM (active).
Regarding `COC(C(=O)N1Cc2[nH]nc(NC(=O)c3ccc(N4CCN(C)CC4)cc3)c2C1)c1ccccc1` (stereo not given), the Potency was 7.69 µM (active).
On the same count and under the same terms, then `Cc1[nH]c2ccccc2c1CCNCc1ccc(/C=C/C(=O)NO)cc1`, with 0.122 µM (active); and `CNC1CCC(N(Cc2cccc(-c3ccncc3)c2)C(=O)c2sc3ccccc3c2Cl)CC1` (stereo not given), with 24.3 µM (active).
In the case of `CCc1c2c(nc3ccc(OC(=O)N4CCC(N5CCCCC5)CC4)cc13)-c1cc3c(c(=O)n1C2)COC(=O)[C@]3(O)CC`, the Potency is 7.69 µM (active).
On the same count and under the same terms, then `COc1cc(Nc2ncc(F)c(Nc3ccc4c(n3)N(COP(=O)(O)O)C(=O)C(C)(C)O4)n2)cc(OC)c1OC`, with 9.68 µM (active).
Same read-out and setting: the same measure for `O=C(c1ccc(/C=C/c2n[nH]c3ccccc23)cc1)N1CCNCC1`: 6.11 µM (active); for `Nc1ccc(-c2ccc3ncc4ccc(=O)n(-c5cccc(C(F)(F)F)c5)c4c3c2)cn1`: 0.863 µM (active); for `O=C1c2c(O)ccc(O)c2C(=O)c2c(NCCNCCO)ccc(NCCNCCO)c21`: 0.432 µM (active).
Same read-out and setting: then `CCc1nc(C(N)=O)c(Nc2ccc(N3CCC(N4CCN(C)CC4)CC3)c(OC)c2)nc1NC1CCOCC1`, with 1.06 µM (active).
On to `CN(C[C@@H]1COCCO1)S(=O)(=O)Nc1ccc2ccc3ncc(-c4cnn(C)c4)cc3c(=O)c2c1`, for which the Potency is 17.2 µM (active).
Take `O=c1[nH]c(=O)n([C@H]2C[C@H](O)[C@@H](CO)O2)cc1Br`: the “activity change, negative = viability loss” value is -6.35%.
Still for that read-out and setting: then `CNc1nc(Nc2ccc(C(=O)N3CCOCC3)cc2OC)ncc1Cl`, with 3.04%.
For `CCC1C(=O)N(C)c2cnc(Nc3ccc(C(=O)NC4CCN(C)CC4)cc3OC)nc2N1C1CCCC1` (stereo not given), the Potency is 0.0432 µM (active).
In the case of `Cn1cnc([N+](=O)[O-])c1Sc1ncnc2nc[nH]c12`, the Potency is 5.44 µM (active).
On the same count and under the same terms, the same measure for `Cc1ccc(C(=O)Nc2cccc(C(F)(F)F)c2)cc1-c1ccc2nc(NCCN3CCOCC3)ncc2c1`: 17.2 µM (active); for `Cc1ccc(C(N)=O)cc1Nc1nccc(-c2cn(C(C)C)c3cnccc23)n1`: 1.37 µM (active); for `CCC1C(=O)N(C)c2cnc(Nc3ccc(C(=O)NC4CCC(N5CCN(CC6CC6)CC5)CC4)cc3OC)nc2N1C(C)C` (stereo not given): 0.0769 µM (active).
The same measure, in the same setting: the same measure for `COc1cc(Nc2c(C#N)cnc3cc(OCCCN4CCN(C)CC4)c(OC)cc23)c(Cl)cc1Cl`: 13.7 µM (active).
The same measure, in the same setting: the same measure for `O=C1NC(=O)C(c2cnc3ccccn23)=C1c1cn2c3c(cccc13)CN(C(=O)N1CCOCC1)CC2`: 10.9 µM (active); for `Cc1cnc(Nc2cccc(CN3CCOCC3)c2)nc1Nc1cccc(S(=O)(=O)NC(C)(C)C)c1`: 3.85 µM (active).
`Cc1cnc(Nc2ccc(OCCN3CCCC3)cc2)nc1Nc1cccc(S(=O)(=O)NC(C)(C)C)c1`: the Potency was 4.32 µM (active).
Still for that read-out and setting: the same measure for `CCC1=CC2CN(C1)Cc1c([nH]c3ccccc13)[C@@](C(=O)OC)(c1cc3c(cc1OC)N(C)[C@H]1[C@@](O)(C(=O)OC)[C@H](OC(C)=O)[C@]4(CC)C=CCN5CC[C@]31[C@@H]54)C2` (stereo not given in full): 0.053 µM (active).
For `CCCCN(CCCC)C(=O)CN1C[C@H](c2ccc3c(c2)OCO3)[C@@H](C(=O)O)[C@@H]1c1ccc(OC)cc1`, the “activity change, negative = viability loss” value was 3.06%.
On to `COCCOc1ccc2c(c1)ncn2-c1ccc2cccc(N3CCC(N)CC3)c2n1`, for which the Potency is 4.85 µM (active).
With `COc1ccc(-c2nc3ccc(C4=NNC(=O)CC4C)cc3[nH]2)cc1` (stereo not given), the Potency was 21.7 µM (active).
